Results from PubChem BioAssay.
The source made the active and inactive calls. No rule for the calls is given here.

target: Pantothenate synthetase (Mycobacterium tuberculosis (strain ATCC 25618 / H37Rv)) (UniProt P9WIL5); test: Recombinant Mtb pantothenate synthetase (PanC) inhibitors, coupled enzyme, confirmatory (AID 375); conditions: coupled enzyme assay; at 10 µM, hits give high values;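 also: 0% = full reaction with vehicle and 100% = no enzyme background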
Sequence (P9WIL5 whole entry, looked up): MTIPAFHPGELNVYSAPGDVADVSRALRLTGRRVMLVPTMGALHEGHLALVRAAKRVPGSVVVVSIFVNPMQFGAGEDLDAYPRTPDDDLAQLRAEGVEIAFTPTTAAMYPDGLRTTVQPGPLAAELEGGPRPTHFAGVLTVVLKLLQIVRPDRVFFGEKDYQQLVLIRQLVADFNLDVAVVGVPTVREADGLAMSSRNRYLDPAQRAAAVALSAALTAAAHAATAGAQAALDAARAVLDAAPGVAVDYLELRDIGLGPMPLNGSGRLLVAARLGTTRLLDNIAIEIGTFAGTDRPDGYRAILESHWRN

Compound	inhibition
C[C@H]1C[C@@H]2[C@H]([C@@H](O)C[C@@]3(C)[C@H]2CC[C@]3(O)C(=O)CO)[C@@]2(C)C=CC(=O)C=C12	0% (inactive)
COc1ccccc1NC(=O)CSc1nnc(CC(=O)Nc2ccccc2)n1C	6% (inactive)
COCCNC(=O)c1ccc(Cl)c(Cl)c1	0% (inactive)
COc1ccccc1-c1c(C)nn2c(C)c(C(C)=O)cnc12	3% (inactive)
Cc1ccc(-c2nnn(CC(=O)NC3CC4CCC3C4)n2)cc1 (stereo not given)	4% (inactive)
CCCC(c1nnnn1Cc1ccc(OC)cc1)N1CCN(c2ccccc2OC)CC1 (stereo not given)	0% (inactive)
Cc1ccccc1N1C(N)=NC(N)=NC1(C)C	0% (inactive)
O=C(CSc1nnc(Cc2cc(=O)[nH]c(=O)[nH]2)n1-c1ccccc1)NCC1CCCO1 (stereo not given)	0% (inactive)
CCSc1nc(N)c(C#N)c(-c2ccccc2Cl)c1C#N	6% (inactive)
COC(=O)CCC(=O)CN	0% (inactive)
Cc1cc(C(=O)CSc2nnc(-c3ccco3)o2)c(C)n1CC1COc2ccccc2O1 (stereo not given)	0% (inactive)
Cc1cc(OCC(=O)Nc2ccc3oc(-c4ccncc4)nc3c2)ccc1Cl	0% (inactive)
c1ccc(CCNc2ccc3nncn3n2)cc1	2% (inactive)
Cn1cnc2c(N3CCCCC3)nccc21	0% (inactive)
COc1ccc(Cn2c(CCCO)nc3ccccc32)cc1OC	0% (inactive)
O=c1c2ccccc2sn1-c1ccc(S(=O)(=O)N2CCCCC2)cc1	0% (inactive)
CCC(C)NC(=O)CC1Oc2ccc(C)cc2NC1=O (stereo not given)	0% (inactive)
COc1ccc(C2CC(c3cccs3)n3nc(N)nc3N2)cc1 (stereo not given)	0% (inactive)
CCOC(=O)c1ccc(N2C(=O)CC(Sc3nnc(C)s3)C2=O)cc1 (stereo not given)	0% (inactive)
Cc1ccc(-n2c(=O)[nH]c3c(C(N)=O)nc(CC(C)C)nc32)cc1	0% (inactive)

Compound	inhibition
COC(=O)Oc1c(Br)c(=O)oc2ccccc12	0% (inactive)
Cc1ccc(NC(=O)Cn2cccc2)cc1Cl	0% (inactive)
Cc1cc2c(c(=O)n1CCc1ccccc1)C(C(C)C)C(C#N)=C(N)O2 (stereo not given)	5% (inactive)
CCOCCCNC(=O)C1CCN(S(=O)(=O)N(CC(C)C)CC(C)C)CC1	0% (inactive)
CCN(C(C)=O)c1nnc(CSc2nc3ccccc3s2)s1	5% (inactive)
Cn1c(Cl)nc2ccccc21	0% (inactive)
CCOC(=O)c1cc2n(n1)C(C(F)(F)C(F)(F)F)CC(C)N2 (stereo not given)	1% (inactive)
c1ccc(-c2nc3cnccn3c2Nc2ccc3c(c2)OCCO3)cc1	0% (inactive)
CCCC1O[C@@H]2C[C@H]3[C@@H]4CCC5=CC(=O)C=C[C@]5(C)[C@H]4[C@@H](O)C[C@]3(C)[C@]2(C(=O)CO)O1 (stereo not given in full)	4% (inactive)
Nc1nc2sc3c(c2c(=O)s1)CCCC3	0% (inactive)
O=C(NC1CC1)C1CCN(c2ccc(S(=O)(=O)N3CCOCC3)cc2)CC1	0% (inactive)
CC(C)COc1nc2ccccc2nc1C(C#N)C(=O)NC1CCCCC1 (stereo not given)	0% (inactive)
CCCCCc1nnc(NC(=O)Cc2cccs2)s1	0% (inactive)
CCCn1c(=O)c2ccccc2n2c(SCCOc3ccccc3F)nnc12	0% (inactive)
COc1ccc(-c2nnc(SCc3nnc(-c4ccc(Cl)cc4)o3)n2-c2ccccc2)cc1	0% (inactive)
CCOC(=O)c1cc(-c2ccc(Cl)s2)nc2c1c(C)nn2C	0% (inactive)
CC(OC(=O)c1ccco1)C(=O)NCc1cccs1 (stereo not given)	0% (inactive)
O=C(Oc1cc2oc(=O)c3c(c2cc1Cl)CCCC3)c1ccco1	0% (inactive)
Cc1csc2nc3ccccc3c(=O)n12	11% (inactive)
CCOc1ccc(-c2nnc3sc(-c4c(OC)cccc4OC)nn23)cc1	0% (inactive)
